# Results reported in ChEMBL document CHEMBL1961873, “Compounds: GSK PKIS; Assays: Nanosyn kinase panel” (2012).
# What was measured:
# [1] = target: Fibroblast growth factor receptor 4 (Homo sapiens) (UniProt P22455); settings: at 1 µM;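 further: reported figure is the averaged percent inhibition of FGFR4, from the GSK PKIS kinase screening panel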
# [2] = target: Tyrosine-protein kinase Fgr (Homo sapiens) (UniProt P09769); settings: at 0.1 µM
# [3] = target: Tyrosine-protein kinase Fgr (Homo sapiens) (UniProt P09769); settings: at 1 µM
# [4] = target: Vascular endothelial growth factor receptor 1 (Homo sapiens) (UniProt P17948); settings: at 0.1 µM
# Sequence of Vascular endothelial growth factor receptor 1 (Homo sapiens) (P17948 whole entry): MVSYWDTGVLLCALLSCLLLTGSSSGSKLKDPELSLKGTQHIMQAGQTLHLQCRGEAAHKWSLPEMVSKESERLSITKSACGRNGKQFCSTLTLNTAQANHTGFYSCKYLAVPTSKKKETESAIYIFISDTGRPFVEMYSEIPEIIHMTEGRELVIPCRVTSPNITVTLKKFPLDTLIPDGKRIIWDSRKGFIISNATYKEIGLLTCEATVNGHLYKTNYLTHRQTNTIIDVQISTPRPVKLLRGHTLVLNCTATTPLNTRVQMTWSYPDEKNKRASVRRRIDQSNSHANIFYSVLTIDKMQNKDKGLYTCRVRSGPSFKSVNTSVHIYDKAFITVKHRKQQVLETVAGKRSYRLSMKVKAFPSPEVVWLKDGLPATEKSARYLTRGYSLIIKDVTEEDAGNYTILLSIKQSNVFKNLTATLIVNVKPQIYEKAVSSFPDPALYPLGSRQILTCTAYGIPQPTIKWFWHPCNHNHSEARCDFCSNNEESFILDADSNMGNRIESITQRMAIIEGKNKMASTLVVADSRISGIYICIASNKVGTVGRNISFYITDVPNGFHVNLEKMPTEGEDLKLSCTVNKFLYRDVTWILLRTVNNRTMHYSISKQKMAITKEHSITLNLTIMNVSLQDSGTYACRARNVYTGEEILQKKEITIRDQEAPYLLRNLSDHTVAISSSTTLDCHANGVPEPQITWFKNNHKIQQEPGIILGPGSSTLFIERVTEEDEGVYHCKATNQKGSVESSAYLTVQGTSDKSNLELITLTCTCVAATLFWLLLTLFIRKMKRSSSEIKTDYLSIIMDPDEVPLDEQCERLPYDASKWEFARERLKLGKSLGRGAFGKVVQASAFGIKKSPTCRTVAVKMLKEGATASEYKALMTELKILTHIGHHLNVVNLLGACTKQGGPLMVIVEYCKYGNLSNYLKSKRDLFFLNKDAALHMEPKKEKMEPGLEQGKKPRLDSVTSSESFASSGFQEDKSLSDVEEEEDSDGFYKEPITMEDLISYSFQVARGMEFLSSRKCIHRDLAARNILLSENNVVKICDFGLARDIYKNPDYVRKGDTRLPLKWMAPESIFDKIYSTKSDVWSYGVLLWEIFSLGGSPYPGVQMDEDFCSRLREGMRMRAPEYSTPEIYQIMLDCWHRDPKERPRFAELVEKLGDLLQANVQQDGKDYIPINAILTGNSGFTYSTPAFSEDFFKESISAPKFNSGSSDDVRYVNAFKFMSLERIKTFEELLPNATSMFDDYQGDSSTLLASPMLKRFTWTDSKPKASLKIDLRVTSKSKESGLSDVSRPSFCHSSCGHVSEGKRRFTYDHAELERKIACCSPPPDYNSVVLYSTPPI
# [5] = target: Vascular endothelial growth factor receptor 1 (Homo sapiens) (UniProt P17948); settings: at 1 µM
# [6] = target: Receptor-type tyrosine-protein kinase FLT3 (Homo sapiens) (UniProt P36888); settings: at 0.1 µM
# [7] = target: Receptor-type tyrosine-protein kinase FLT3 (Homo sapiens) (UniProt P36888); settings: at 1 µM
# [8] = tested on: T1, Receptor-type tyrosine-protein kinase FLT3 (Homo sapiens), P36888 [D835Y]; settings: at 0.1 µM
# T1 sequence (whole entry): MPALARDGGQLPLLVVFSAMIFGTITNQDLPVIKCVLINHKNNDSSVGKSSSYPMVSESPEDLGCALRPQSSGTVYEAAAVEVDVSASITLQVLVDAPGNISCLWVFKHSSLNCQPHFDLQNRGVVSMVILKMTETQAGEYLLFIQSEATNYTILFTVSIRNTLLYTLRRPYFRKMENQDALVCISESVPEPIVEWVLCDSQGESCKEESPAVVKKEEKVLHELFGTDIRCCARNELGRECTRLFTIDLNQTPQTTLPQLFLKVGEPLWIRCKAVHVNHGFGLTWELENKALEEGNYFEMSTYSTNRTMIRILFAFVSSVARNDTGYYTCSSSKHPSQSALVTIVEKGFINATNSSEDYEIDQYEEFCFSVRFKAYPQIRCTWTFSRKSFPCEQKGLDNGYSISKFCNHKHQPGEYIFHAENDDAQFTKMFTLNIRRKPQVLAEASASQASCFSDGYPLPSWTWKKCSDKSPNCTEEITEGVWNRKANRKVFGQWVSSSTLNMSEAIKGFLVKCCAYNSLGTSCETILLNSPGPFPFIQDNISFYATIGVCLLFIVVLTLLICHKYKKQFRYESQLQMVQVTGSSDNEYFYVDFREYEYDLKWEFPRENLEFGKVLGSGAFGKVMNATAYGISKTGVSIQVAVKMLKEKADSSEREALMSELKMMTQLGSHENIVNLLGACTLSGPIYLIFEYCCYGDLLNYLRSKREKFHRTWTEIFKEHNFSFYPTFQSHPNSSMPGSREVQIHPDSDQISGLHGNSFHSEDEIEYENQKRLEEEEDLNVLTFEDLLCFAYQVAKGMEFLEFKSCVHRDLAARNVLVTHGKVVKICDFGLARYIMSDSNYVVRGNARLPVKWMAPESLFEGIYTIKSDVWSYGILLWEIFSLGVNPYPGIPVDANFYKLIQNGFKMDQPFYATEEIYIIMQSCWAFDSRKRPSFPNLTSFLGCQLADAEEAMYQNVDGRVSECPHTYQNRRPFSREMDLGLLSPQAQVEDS
# [9] = target: Non-receptor tyrosine-protein kinase TYK2 (Homo sapiens) (UniProt P29597); settings: at 1 µM;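 further: values are mean percent inhibition of TYK2 kinase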
# Sequence of Non-receptor tyrosine-protein kinase TYK2 (Homo sapiens) (P29597 whole entry): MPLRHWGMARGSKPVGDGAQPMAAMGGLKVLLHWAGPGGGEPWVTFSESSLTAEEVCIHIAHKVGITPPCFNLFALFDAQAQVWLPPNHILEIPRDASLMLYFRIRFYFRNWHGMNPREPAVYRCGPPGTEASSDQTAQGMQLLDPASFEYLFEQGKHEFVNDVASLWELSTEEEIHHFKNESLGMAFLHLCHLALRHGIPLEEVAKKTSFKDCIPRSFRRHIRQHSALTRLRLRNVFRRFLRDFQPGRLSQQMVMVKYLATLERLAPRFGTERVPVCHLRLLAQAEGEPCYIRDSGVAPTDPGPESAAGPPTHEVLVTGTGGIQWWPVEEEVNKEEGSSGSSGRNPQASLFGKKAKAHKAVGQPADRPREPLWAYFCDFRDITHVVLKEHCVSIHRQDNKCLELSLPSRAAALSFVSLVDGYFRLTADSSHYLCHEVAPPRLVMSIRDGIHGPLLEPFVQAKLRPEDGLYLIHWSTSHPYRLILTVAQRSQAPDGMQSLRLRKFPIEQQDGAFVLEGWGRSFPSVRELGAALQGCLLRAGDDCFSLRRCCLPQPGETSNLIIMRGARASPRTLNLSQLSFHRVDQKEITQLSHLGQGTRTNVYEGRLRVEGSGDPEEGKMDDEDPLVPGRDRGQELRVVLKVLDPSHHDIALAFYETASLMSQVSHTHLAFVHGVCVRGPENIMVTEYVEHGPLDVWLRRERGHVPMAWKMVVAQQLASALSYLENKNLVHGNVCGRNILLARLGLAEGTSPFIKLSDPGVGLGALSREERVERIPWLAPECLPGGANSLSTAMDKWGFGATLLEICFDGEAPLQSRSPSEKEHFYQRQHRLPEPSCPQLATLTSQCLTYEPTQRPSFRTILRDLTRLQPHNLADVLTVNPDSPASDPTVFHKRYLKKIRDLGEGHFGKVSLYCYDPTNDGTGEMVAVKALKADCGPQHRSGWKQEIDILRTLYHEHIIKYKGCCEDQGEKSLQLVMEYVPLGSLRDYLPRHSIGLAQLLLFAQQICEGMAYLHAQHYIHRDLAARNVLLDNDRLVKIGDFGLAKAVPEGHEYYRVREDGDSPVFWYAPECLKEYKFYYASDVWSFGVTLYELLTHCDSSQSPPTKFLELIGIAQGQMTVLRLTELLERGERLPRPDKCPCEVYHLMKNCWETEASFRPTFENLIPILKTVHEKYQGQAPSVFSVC
# [10] = target: T2, Tyrosine-protein kinase receptor TYRO3 (Homo sapiens) (UniProt Q06418); settings: at 0.1 µM
# T2 sequence (whole entry): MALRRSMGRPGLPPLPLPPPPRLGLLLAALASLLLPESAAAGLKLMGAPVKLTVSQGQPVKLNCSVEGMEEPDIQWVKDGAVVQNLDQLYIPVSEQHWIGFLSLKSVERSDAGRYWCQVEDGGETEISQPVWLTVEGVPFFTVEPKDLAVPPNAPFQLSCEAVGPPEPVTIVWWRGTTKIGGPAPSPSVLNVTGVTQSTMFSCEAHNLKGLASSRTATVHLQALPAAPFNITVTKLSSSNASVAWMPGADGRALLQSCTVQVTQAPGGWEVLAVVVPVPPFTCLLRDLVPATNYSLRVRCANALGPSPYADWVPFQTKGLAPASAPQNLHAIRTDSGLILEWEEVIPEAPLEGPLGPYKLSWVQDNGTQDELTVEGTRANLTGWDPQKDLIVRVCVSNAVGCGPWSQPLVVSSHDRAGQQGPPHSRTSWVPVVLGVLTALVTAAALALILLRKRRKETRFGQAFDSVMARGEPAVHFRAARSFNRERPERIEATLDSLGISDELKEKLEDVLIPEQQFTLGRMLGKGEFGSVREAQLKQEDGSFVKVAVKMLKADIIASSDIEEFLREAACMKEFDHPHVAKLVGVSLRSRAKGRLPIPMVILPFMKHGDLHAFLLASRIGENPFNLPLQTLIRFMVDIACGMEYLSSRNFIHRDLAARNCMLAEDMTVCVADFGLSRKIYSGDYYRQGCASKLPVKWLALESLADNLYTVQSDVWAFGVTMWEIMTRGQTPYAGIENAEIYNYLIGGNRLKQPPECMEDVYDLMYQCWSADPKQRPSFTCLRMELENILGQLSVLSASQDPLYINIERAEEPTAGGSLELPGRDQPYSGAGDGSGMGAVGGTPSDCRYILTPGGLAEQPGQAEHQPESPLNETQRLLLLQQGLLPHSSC
# [11] = target: T2, Tyrosine-protein kinase receptor TYRO3 (Homo sapiens); settings: at 1 µM
# [12] = target: Tyrosine-protein kinase Yes (Homo sapiens) (UniProt P07947); settings: at 0.1 µM
# [13] = target: Tyrosine-protein kinase Yes (Homo sapiens) (UniProt P07947); settings: at 1 µM
# [14] = target: T3, Tyrosine-protein kinase ZAP-70 (Homo sapiens) (UniProt P43403); settings: at 0.1 µM
# T3 sequence (whole entry): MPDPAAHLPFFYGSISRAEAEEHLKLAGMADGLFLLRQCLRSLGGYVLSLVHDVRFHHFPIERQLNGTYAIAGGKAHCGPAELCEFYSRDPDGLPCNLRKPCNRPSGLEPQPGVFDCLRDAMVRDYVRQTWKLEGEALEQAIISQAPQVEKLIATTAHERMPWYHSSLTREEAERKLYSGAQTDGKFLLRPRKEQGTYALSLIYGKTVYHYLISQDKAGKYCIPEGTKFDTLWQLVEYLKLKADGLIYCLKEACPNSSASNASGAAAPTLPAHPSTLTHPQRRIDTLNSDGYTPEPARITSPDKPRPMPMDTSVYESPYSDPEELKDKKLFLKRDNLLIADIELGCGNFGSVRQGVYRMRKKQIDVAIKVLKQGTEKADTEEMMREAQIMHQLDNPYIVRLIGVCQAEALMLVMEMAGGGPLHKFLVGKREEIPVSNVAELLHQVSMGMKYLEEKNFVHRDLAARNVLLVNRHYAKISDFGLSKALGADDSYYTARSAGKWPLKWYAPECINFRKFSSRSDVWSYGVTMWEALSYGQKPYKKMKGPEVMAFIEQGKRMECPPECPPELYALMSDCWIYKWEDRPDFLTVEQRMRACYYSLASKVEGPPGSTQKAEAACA
# [15] = target: T3, Tyrosine-protein kinase ZAP-70 (Homo sapiens); settings: at 1 µM
# [16] = target: Serine/threonine-protein kinase B-raf (Homo sapiens) (UniProt P15056); settings: at 0.1 µM
# Sequence of Serine/threonine-protein kinase B-raf (Homo sapiens) (P15056 whole entry): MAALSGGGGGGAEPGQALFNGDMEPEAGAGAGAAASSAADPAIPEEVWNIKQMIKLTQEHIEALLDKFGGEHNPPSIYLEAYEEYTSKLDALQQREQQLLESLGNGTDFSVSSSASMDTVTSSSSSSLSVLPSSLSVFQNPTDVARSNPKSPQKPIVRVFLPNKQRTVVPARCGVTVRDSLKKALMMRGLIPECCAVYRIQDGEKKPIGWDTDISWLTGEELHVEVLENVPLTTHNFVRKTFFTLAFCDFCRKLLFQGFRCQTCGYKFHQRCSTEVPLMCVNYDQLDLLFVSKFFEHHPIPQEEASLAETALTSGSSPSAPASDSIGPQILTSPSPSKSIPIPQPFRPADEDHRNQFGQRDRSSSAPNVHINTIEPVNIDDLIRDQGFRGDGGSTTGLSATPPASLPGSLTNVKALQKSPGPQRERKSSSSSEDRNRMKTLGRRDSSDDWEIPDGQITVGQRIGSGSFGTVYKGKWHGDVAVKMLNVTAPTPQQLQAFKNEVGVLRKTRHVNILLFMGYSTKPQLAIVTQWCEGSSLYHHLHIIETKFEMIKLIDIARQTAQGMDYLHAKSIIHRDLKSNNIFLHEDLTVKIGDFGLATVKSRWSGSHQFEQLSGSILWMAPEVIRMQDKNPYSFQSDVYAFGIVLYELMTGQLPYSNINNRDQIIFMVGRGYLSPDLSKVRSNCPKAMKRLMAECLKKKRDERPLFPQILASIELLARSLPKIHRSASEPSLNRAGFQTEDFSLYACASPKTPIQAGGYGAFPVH
# [17] = target: Serine/threonine-protein kinase B-raf (Homo sapiens) (UniProt P15056); settings: at 1 µM
# [18] = tested on: Serine/threonine-protein kinase B-raf (Homo sapiens), P15056 [V600E]; settings: at 0.1 µM
# Sequence of Serine/threonine-protein kinase B-raf (Homo sapiens), P15056 [V600E] (P15056 whole entry V600E): as the sequence (P15056 whole entry) above, with V600E counted along it
# [19] = tested on: Serine/threonine-protein kinase B-raf (Homo sapiens), P15056 [V600E]; settings: at 1 µM
# [20] = target: RAF proto-oncogene serine/threonine-protein kinase (Homo sapiens) (UniProt P04049); settings: at 0.1 µM;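 further: values are mean CRAF kinase inhibition from profiling of the GSK Published Kinase Inhibitor Set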
# Sequence of Tyrosine-protein kinase Fgr (Homo sapiens) (P09769 2-529 limits assumed): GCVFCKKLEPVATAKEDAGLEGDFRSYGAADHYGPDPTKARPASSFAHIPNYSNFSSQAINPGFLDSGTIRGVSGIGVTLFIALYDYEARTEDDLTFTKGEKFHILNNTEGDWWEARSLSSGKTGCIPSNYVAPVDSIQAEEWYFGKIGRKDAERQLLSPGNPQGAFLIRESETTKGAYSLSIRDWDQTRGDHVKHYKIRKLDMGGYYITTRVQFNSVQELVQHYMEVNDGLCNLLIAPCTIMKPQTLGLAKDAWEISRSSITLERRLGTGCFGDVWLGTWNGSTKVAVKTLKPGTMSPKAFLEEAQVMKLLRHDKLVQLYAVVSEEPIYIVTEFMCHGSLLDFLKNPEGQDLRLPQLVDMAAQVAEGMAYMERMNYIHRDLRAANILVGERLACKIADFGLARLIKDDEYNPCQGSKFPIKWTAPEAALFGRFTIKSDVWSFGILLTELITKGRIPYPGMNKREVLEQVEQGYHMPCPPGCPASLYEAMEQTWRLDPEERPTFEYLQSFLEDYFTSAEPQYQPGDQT
# Sequence of Fibroblast growth factor receptor 4 (Homo sapiens) (P22455 22-802 limits assumed): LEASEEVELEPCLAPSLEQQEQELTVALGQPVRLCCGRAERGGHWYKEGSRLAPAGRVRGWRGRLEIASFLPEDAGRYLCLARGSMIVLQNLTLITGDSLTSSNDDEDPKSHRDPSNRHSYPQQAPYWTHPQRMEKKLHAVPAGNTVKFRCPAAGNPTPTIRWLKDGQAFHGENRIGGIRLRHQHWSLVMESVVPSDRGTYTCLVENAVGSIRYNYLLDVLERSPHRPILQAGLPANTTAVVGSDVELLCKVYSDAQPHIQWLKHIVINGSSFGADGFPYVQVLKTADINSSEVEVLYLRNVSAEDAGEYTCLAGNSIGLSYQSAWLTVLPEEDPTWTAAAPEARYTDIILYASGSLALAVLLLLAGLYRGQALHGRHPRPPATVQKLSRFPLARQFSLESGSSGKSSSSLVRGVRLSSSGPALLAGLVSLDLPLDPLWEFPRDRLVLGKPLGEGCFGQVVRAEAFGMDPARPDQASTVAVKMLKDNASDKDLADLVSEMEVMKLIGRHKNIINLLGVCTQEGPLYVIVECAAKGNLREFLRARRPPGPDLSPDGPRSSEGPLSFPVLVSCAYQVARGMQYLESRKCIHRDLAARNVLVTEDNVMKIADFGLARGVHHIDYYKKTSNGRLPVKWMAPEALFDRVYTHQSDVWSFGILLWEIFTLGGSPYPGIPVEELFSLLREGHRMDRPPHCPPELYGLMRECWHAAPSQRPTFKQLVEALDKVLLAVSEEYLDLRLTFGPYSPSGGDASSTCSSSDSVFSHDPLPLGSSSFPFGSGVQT
Compound,inhibition [1] [%],inhibition [2] [%],inhibition [3] [%],inhibition [4] [%],inhibition [5] [%],inhibition [6] [%],inhibition [7] [%],inhibition [8] [%],inhibition [9] [%],inhibition [10] [%],inhibition [11] [%],inhibition [12] [%],inhibition [13] [%],inhibition [14] [%],inhibition [15] [%],inhibition [16] [%],inhibition [17] [%],inhibition [18] [%],inhibition [19] [%],inhibition [20] [%]
c1cc(-c2cnn3nc(N4CCOCC4)ccc23)nc(NC2CC2)n1,1.73,3.22,8.79,3.82,8.82,4.34,17.2,7.24,-4.59,-0.77,2.97,0.8,0.73,-5.37,-0.37,6.23,11.5,3.6,9.04,1.78
c1ccc(-c2nc3n(c2-c2ccc4c(c2)OCO4)CCC3)nc1,1.32,-0.63,0.17,1.18,0.86,1.13,0.36,-1.36,-1.07,0.75,1.8,1.3,3.94,4.17,1.94,2.61,2.48,2.01,3.56,-0.19
CCn1c(-c2nonc2N)nc2c(C#CC(C)(C)O)ncc(OC3CCNCC3)c21,-1.22,1.43,4.57,5.67,16.4,3.32,3.82,1.56,-1.36,2.05,2.44,1.38,5.89,0.49,1.77,3.57,6.35,4.12,3.02,8.75
CC(=O)Nc1cccc(C#Cc2cncnc2Nc2ccc(OCc3cccc(F)c3)c(Cl)c2)c1,1.74,2.84,9.6,2.19,3.25,2.59,2.38,-3.37,0.26,3.62,0.81,1.2,1.7,3.59,6.95,1.95,1.44,1.85,2.03,2.77
CNC(=O)c1cncc(/C=C/c2ccccc2Cl)c1,1.93,5.13,9.91,0.53,2.73,1.25,-0.38,3.03,2.16,0.43,2.53,3.64,7.95,1.79,1.12,-0.63,0.08,-0.33,0.71,0.74
COc1ccc2[nH]c3c4[nH]c5ccc(OC)cc5c4c4c(c3c2c1)C(=O)NC4=O,3.95,10.8,28,2.46,19.2,28.6,79.1,65,-0.6,17.1,63.7,6.75,33.5,2.68,8.6,5.05,7.83,5.01,6.69,-1.72
Cc1ccc2c(-c3ccnc(Nc4ccccc4)n3)c(-c3ccc(F)cc3)nn2n1,1.8,40.7,78.4,2.49,22.1,2.15,4.21,3.24,-1.64,3.56,25.6,58.4,92.1,2.85,2.04,6.37,15.5,4.53,13,-2.73
CC1=C(C(=O)Nc2cc(Cl)c3[nH]ncc3c2)C(c2ccc(C(F)(F)F)cc2)CC(=O)N1 (stereo not given),2.25,2.78,4.88,-0.55,-1.53,1.66,3.1,-4.83,-1.04,3.7,5.41,6.96,27.4,3.23,3.9,9.34,35.7,10.2,35.6,0.78
